Records with an inconclusive call do not appear. Active and inactive are the calls of the source.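 Rule for the calls, unless noted: active = compounds whose cell count with miR-34 switched on is under 0.7 times the count with it off; inactive = the rest.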
Key:
[1] = SU-DIPG-XXV glioma cell viability, MIPE5.0 library, qHTS (AID 1347068; cut-off not given, nearly all actives have IC50 up to about 30 µM)
[2] = sensitizers of A549 cells to miR-34 induction, primary screen, imaging, A549 dox-inducible miR-34, nuclei and caspase counts (AID 1347080); conditions: A549 miR-34 inducible, Hoechst nuclei count, 48 h
[3] = stronger effect = lower value, cell number ratio, induced over uninduced
[4] = measured here: relative caspase fold change +Dox/-Dox
[5] = measured here: total cells with miR-34 induction, stronger effect = lower value
[6] = measured here: total cells without miR-34 induction

Row | SMILES | outcome [1] | fold change [2, 3] | fold change [2, 4] | cell count [2, 5] | cell count [2, 6]
1 | COc1ccc(-c2c(C)nn3c(NCCN4CCOCC4)cc(C)nc23)cc1OC | inactive |  |  |  | 
2 | CCCCC[C@H](O)/C=C/[C@H]1C(=O)C[C@H](O)[C@@H]1CCCCCCCO |  | 1.14 (inactive) | 1.46 | 5820 | 5120
3 | O=P(O)(O)OC1[C@@H](O)[C@H](O)C(O)[C@H](O)[C@@H]1O (some centres undefined) |  | 0.924 (inactive) | 0.602 | 5550 | 6010
4 | CC1=NN(c2ccc(C(=O)O)cc2)C(=O)/C1=C/c1ccc(-c2cc(C)c(C)cc2[N+](=O)[O-])o1 | inactive |  |  |  | 
5 | COc1cc(/C=C/c2ccc(Cl)cc2)cc(OC)c1 |  | 1.01 (inactive) | 0.802 | 6120 | 6070
6 | CCCCCCCC/C=C\CCCCCC(=O)OC |  | 0.895 (inactive) | 0.755 | 5020 | 5610
7 | O=C(O)c1ccccc1-c1ccc(/C=c2\sc3nc4cc(Br)cnc4n3c2=O)o1 | inactive |  |  |  | 
8 | CCCCC[C@H](O)/C=C/[C@H]1CCC(=O)[C@@H]1CCCCCCC(=O)O |  | 0.938 (inactive) | 1.33 | 5360 | 5720
9 | CN(CCO)C1CCN(c2ccc(Nc3ncc4c5ccnc(F)c5n(C5CCCC5)c4n3)nc2)CC1 | inactive |  |  |  | 
10 | COc1ccc2c(c1)c(CC(=O)Oc1ccc(-c3cc(=S)ss3)cc1)c(C)n2C(=O)c1ccc(Cl)cc1 |  | 0.929 (inactive) | 2.02 | 5100 | 5490
11 | COc1ccc(/C=C/c2cc(Cl)cc(Cl)c2)cc1 |  | 1.04 (inactive) | 0.753 | 5410 | 5220
12 | CCCCC[C@H](O)/C=C/[C@H]1[C@H](O)CC(=O)[C@H]1CCCCCCC(=O)O |  | 1.03 (inactive) | 0.989 | 5570 | 5390
13 | Nc1nc2[nH]c(=O)[nH]c2c(=O)[nH]1 |  | 0.901 (inactive) | 0.746 | 6070 | 6740
14 | CCCc1oc(CCC(=O)O)c(C(=O)O)c1C |  | 0.885 (inactive) | 0.896 | 5170 | 5840
15 | CC(C)(C)OC(=O)Nc1cccc2[nH]ccc12 |  | 0.913 (inactive) | 0.676 | 4970 | 5440
16 | CCCc1cc(C(=O)c2ccc(-c3ccccc3)cc2)ccc1OCCCN1CCCc2c(OC(C)(C)C(=O)O)cccc21 |  | 0.856 (inactive) | 1.42 | 5600 | 6540
17 | CCCCC[C@H](O)/C=C/[C@H]1C(=O)C[C@H](O)[C@@H]1CCCCCCC(=O)O |  | 0.92 (inactive) | 0.486 | 4900 | 5320
18 | CCCCCCCCCCCCCCCC(=O)NCCS(=O)(=O)O |  | 1.07 (inactive) | 0.86 | 6370 | 5950
19 | CC(C)CCCCCCC/C=C\C(=O)O |  | 0.991 (inactive) | 0.344 | 5830 | 5880
20 | O=P(O)(O)O[C@H]1[C@H](O)[C@@H](O)[C@H](OP(=O)(O)O)[C@@H](OP(=O)(O)O)[C@H]1O |  | 1 (inactive) | 0.768 | 5340 | 5330
21 | CCCCCCCCCCCCCCCCOC[C@H](COP(=O)([O-])OCC[N+](C)(C)C)OC |  | 0.789 (inactive) | 1.27 | 5780 | 7330
22 | CCCCC(C)(C)[C@H](O)/C=C/[C@H]1[C@H](O)CC(=O)[C@@H]1CC(=O)CCCCC(=O)O |  | 0.919 (inactive) | 1.32 | 5680 | 6180
23 | CCCCCC/C=C\CCCCCCCC(=O)OCC |  | 0.904 (inactive) | 1.03 | 5560 | 6150
24 | CN(C)c1cc(NC(=O)CNC(C)(C)C)c(O)c2c1C[C@H]1C[C@@H]3C(C(=O)C(C(N)=O)=C(O)[C@H]3N(C)C)C(=O)C1=C2O (some centres undefined) |  | 0.886 (inactive) | 0.781 | 8740 | 9860

Reference: PubChem BioAssay
